Experimental data from ChEMBL document CHEMBL5308504, “Tm Shift (DSF) assay results for EUbOPEN Chemogenomics Library” (2023).
“And” between values parts separate entries of the source, which are not always exact repeats. Equal entries are not always repeated.

How the values were obtained:
[1] = molecular target: Bromodomain-containing protein 4 (Homo sapiens) (UniProt O60885); details: Compound concentration 20.0 uM, Protein concentration 2.0 uM, Result type QC Liability
[2] = molecular target: T1, Transcription intermediary factor 1-alpha (Homo sapiens) (UniProt O15164); details: Compound concentration 20.0 uM, Protein concentration 2.0 uM, Result type QC Liability
T1 sequence (whole entry): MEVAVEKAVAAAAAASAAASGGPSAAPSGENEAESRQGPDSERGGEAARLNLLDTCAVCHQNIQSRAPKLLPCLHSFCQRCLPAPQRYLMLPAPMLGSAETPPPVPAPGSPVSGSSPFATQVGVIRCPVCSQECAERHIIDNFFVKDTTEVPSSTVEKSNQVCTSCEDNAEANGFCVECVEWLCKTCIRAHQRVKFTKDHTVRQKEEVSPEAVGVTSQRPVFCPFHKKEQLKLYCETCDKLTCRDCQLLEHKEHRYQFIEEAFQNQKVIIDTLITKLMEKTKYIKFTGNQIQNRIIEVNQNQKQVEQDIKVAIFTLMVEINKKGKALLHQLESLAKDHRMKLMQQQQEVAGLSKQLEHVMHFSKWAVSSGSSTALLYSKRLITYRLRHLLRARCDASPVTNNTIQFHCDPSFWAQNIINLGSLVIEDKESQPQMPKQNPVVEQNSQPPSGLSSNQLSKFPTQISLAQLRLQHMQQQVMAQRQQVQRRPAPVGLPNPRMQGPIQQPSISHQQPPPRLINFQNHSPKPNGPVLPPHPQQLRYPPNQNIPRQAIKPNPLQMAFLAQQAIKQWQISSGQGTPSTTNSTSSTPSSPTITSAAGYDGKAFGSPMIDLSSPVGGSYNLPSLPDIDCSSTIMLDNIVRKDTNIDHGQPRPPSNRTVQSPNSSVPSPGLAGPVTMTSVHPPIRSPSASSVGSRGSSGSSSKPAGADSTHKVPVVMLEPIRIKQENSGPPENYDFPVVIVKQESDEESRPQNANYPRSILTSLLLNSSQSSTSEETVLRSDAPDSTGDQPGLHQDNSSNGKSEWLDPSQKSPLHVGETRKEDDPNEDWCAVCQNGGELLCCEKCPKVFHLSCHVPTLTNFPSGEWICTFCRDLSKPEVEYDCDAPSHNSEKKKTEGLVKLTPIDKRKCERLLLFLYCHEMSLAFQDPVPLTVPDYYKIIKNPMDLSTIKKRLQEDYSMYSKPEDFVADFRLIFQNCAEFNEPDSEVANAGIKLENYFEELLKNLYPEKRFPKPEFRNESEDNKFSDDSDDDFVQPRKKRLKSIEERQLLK

SMILES | ΔTm [1] | ΔTm [2]
Cc1ncsc1-c1ccc(CNC(=O)[C@@H]2C[C@H](O)CN2C(=O)[C@@H](NC(=O)C2(F)CC2)C(C)(C)C)c(OCCOc2ccc(CN3CCN(c4cc(-c5ccccc5O)nnc4N)CC3)cc2)c1 (relative stereo) | 14.5 °C | 1.57 °C
CS(=O)(=O)NCC[C@H](NC(=O)c1cncc2c1cnn2-c1ccc(F)cc1)c1ccnc(S(C)(=O)=O)c1 | -0.38 °C | 0.28 °C
CCCN1CCC(C#N)(NC(=O)[C@H](CC(C)(C)C)NC(=O)N2CCOCC2)CC1 | -0.48 °C | 0.46 °C
CN1CC(=O)N(C)c2cnc(Nc3ccc(NC(=O)Nc4cccc(C(=O)O)c4)cc3)nc21 | 0.02 °C | -0.69 °C
Cc1nsc(Nc2cnc(C(F)(F)F)cn2)c1C(=O)Nc1ccc(O[C@H]2CCCN(CC(F)(F)F)C2)nc1 | 1.66 °C | -2.89 °C
N=C(N)NCCC[C@@H](NC(=O)C(c1ccccc1)c1ccccc1)C(=O)NCc1ccc(CNC(N)=O)cc1 | 0.42 °C | 0.26 °C
O=C(N[C@H](Cc1ccccc1)C(=O)O)c1cccc(OCc2cccnc2)c1 | -1.53 °C | -0.73 °C
N#CN1CC[C@@H](C(=O)Nc2nc3c(s2)CN(C(=O)CN=[N+]=[N-])CC3)C1 | -1.95 °C | -0.82 °C
CCC(=O)N[C@H]1CC[C@@H](C(=O)N(C)c2ccc(-c3nc4ccccc4o3)cc2)C1 | 0.09 °C | 0.23 °C
CN[C@@H](C)C(=O)N[C@H](C(=O)N1CCC[C@H]1C(=O)Nc1sc(-c2ncco2)nc1-c1ccccc1)C1CCCCC1 | -2.68 °C | -2.9 °C
CC1(C)Cc2nc(C3CCCC3)c([C@@H](F)c3ccc(C(F)(F)F)cc3)c(C3CCCCC3)c2[C@@H](O)C1 | 0.17 °C | 0.34 °C
CC(=O)c1c(C)c2cnc(Nc3ccc(N4CCN(CCCCNC(=O)COc5cccc6c5C(=O)N(C5CCC(=O)NC5=O)C6=O)CC4)cn3)nc2n(C2CCCC2)c1=O (centres undefined) | -0.38 °C | -3.15 °C
COc1cc(-c2cc([C@H](O)C3CC3)n3ncnc(N)c23)ccc1CO | 0.22 °C | 0.24 °C
CC(C)(O)c1coc(S(=O)(=O)NC(=O)Nc2c3c(cc4c2CCC4)CCC3)c1 | -0.92 °C | -0.55 °C
CC(C)c1cnc(NC(=O)Cc2ccccc2)s1 | -1.14 °C | -1.45 °C
CC(=O)c1ccc2c(c1)/C(=C(/Nc1cccc(C#N)c1)c1ccc3c(c1)OCCO3)C(=O)N2 | -1.21 °C | -2.47 °C
Cn1cc(-c2ccc(N(C(=O)NCc3ccccc3)[C@H]3CC[C@H](Nc4ccc(C#N)cn4)CC3)cc2)ccc1=O | -0.82 °C | -1.6 °C
C=CC[C@@H]1/C=C(\C)C[C@H](C)C[C@H](OC)[C@H]2O[C@@](O)(C(=O)C(=O)N3CCCC[C@H]3C(=O)O[C@H](/C(C)=C/[C@@H]3CC[C@@H](O)[C@H](OC)C3)[C@H](C)[C@@H](O)CC1=O)[C@H](C)C[C@@H]2OC | -1.85 °C | -0.9 °C
C[C@@H]1CN(CC(=O)N2CC(C)(C)c3nc(CO)c(Cc4ccc(F)cc4)cc32)[C@@H](CN2CCOC[C@H]2C)CN1 | -1.96 °C | -0.43 °C
CN(C)C(=O)c1sc2nc(N3CCC(S(C)(=O)=O)CC3)cc(C(F)(F)F)c2c1N | -3.42 °C and 1.01 °C | 0.17 °C and 0.19 °C
CN[C@@H](C)C(=O)N[C@H]1CN(C(=O)CC(C)C)CC[C@H]2CC[C@@H](C(=O)NC(c3ccccc3)c3ccccc3)N2C1=O | -2.41 °C | -2.26 °C
CCO[C@H](COc1ccc(C(F)(F)F)cc1)CSc1ccc(OCC(=O)O)c(C)c1 | -2.72 °C | -3.26 °C
CN(C)C(=O)Cn1cc(-c2nc(C3(c4ccc(-c5cnc(N)nc5)cc4)CC3)no2)cn1 | -1.16 °C | 0.32 °C
CCOC(=O)Nc1ccc2c(c1)N(C(=O)CN(CC)CC)c1ccccc1CC2 | -1.53 °C | -1.69 °C
Cc1nc2ccccc2c(-c2ccc3c4c(ccnc24)CCO3)c1[C@H](OC(C)(C)C)C(=O)O | -1.5 °C | 0.24 °C
CC(C)(O)[C@H]1CC[C@H](Nc2ccc3ncc(-c4cccc(C(F)(F)F)c4)n3n2)CC1 | -0.97 °C | -1.82 °C
CS(=O)(=O)NC(=O)CCC/C=C\C[C@H]1C(=O)C[C@@H](O)[C@@H]1/C=C/[C@@H](O)COc1ccccc1 | -2 °C | -0.45 °C
